Rows were chosen to be rich in hits. Some 11% of all compounds tested hit in one or more screens of this group.
Pf growth 48h: inhibits P. falciparum growth in the first generation, 48 h. AID 504832. P. falciparum luciferase growth in erythrocytes, 48 h. 5.9% of 310,000 active. Potency, µM (titrated, usually from 28.7 µM), for the others: at the highest dose activity change, negative = inhibition, actives largely listed as inhibitors; also: % is scaled to controls: 0 for no effect and ±100 for the full control effect
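In quantitative HTS format, infected erythrocytes bearing luciferase-reporter parasites were treated for a single generation at 37 C. Luminescence after adding detection reagent served as the growth measure.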
NS1 inh: inhibitors of influenza NS1 protein function; Potency, µM (titrated, usually from 46.1 µM), inactives show at the top dose activity, positive = more growth; 0.4% of 270,000 active; AID 2326; calls by dose curve; also: actives are rising curves; nearly all actives have a fitted effect of over 50% in size
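OD600 was taken as the measure of yeast growth restored by compound in an NS1-expressing S. cerevisiae strain. Cells had been washed out of glucose medium and diluted 1:100 into galactose -URA medium, pH 6.0.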
Pf growth 96h: P. falciparum growth inhibition at 96 hour, primary screen for plastid delayed-death inhibitors; P. falciparum luciferase reporter growth, 96 h; Potency, µM (doses to about 28.7 µM), for the others: top-dose activity change, negative = inhibition, most hits filed as inhibitors; 6.9% of 320,000 active; also: % is scaled to controls: 0 for no effect and ±100 for the full control effect
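Erythrocytes infected with luciferase-expressing P. falciparum were dispensed at 2% hematocrit and 0.05% parasitemia (final), then incubated with compounds 96 hours at 37 C in 5% CO2. Luminescence after detection reagent addition reported growth.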
AMA1 RON2 block: disrupts binding of P. falciparum AMA1 to RON2 | AlphaScreen AMA1-biotinylated RON2 peptide binding | Potency, µM (top dose mostly 58.2 µM), without a hit: at the highest dose activity change, negative = inhibition, hits mostly inhibitors | 0.2% of 360,000 active;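 also: 0% = vehicle wells and -100% = peptide control; nearly all actives have a fitted effect of over 45% in size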
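AMA1 (3D7) with his tag at 25 nM final met compounds first, then biotinylated RON2 peptide at 25 nM; detection used donor plus acceptor beads, 10 µg/mL apiece, read by AlphaScreen after 30 min at room temperature.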
Sm TGR block: inhibitors of Schistosoma mansoni thioredoxin glutathione reductase | Q962Y6 | purified TGR, DTNB reduction, TNB absorbance 405 nm | Potency, µM (series often up to 114 µM), without a hit: at the highest dose activity change, negative = inhibition, actives largely listed as inhibitors | 3% of 360,000 active | AID 485364; also: % is scaled to controls: 0 for no effect and ±100 for the full control effect; nearly all actives have a fitted effect of over 60% in size
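First, TGR (20 nM dispensed) and NADPH were mixed with compound. Second, a 15 min room-temperature incubation followed. Third, further NADPH and then DTNB were added to start the reaction. Finally, TNB absorbance was monitored kinetically.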
* = called active by the depositor; [ ] = another dose, or the depositor's remark. Unless noted, calls follow the shape of the dose curve; as a rule, active = well fitted curve in the direction sought with a large enough effect; inconclusive = small, poorly fitted or top-dose-only effect, or another doubt; inactive = no such curve, though single readings can be large; an effect the other way counts as inactive or inconclusive. Potency is read from the fitted curve at half-maximal effect.

How did O=C(NC(=S)Nc1ccc(S(=O)(=O)N2CCCCCC2)cc1)c1cccs1 do in these assays?
Pf growth 48h: 0.0%; NS1 inh: -3.3%; Pf growth 96h: 26.7%; AMA1 RON2 block: 36.2%[11.6 µM]; Sm TGR block: inconclusive

Results for O=C(C[C@@H]1C/C=C\C[C@H](Cc2ccc(F)cc2)C(=O)OC[C@H]2CCCN2C1=O)N[C@H](CO)Cc1ccccc1 ?
AMA1 RON2 block: -7.8%

How did COc1ccc(Cl)cc1S(=O)(=O)Nc1noc2ccccc12 do in these assays?
Pf growth 48h: 14.4%; NS1 inh: -7.1%; Pf growth 96h: 30.3%; AMA1 RON2 block: -1.2%; Sm TGR block: 20.6%

Results for CCC(=O)N1CCN(c2cc(C)ccc2C)CC1 ?
Pf growth 48h: 4.3%; NS1 inh: -8.5%; Pf growth 96h: 10.2%; AMA1 RON2 block: -17.2%; Sm TGR block: 2.2%

Results for Nc1ncncc1-c1ccccc1Cl ?
AMA1 RON2 block: 3.9%

How did CN1CCN(C(=O)C2=C[C@H](c3csc4ccccc34)C[C@H](OCCCCO)O2)CC1 do in these assays?
Pf growth 48h: 2.4%; NS1 inh: -2.3%; Pf growth 96h: 1.1%; AMA1 RON2 block: 1.5%; Sm TGR block: 39.8µM*

What do the screens show for `C=C[C@@H]1c2ccccc2N(S(=O)(=O)c2ccc(C)cc2)[C@H](c2ccc(OC(C)=O)cc2)C1(C#N)C#N`?
Pf growth 48h: 3.7µM*; Pf growth 96h: inconclusive; AMA1 RON2 block: -4.5%; Sm TGR block: 1.0%

Results for Cc1cccc(NC(=S)N2CCN(S(=O)(=O)c3cccc(F)c3)CC2)c1 ?
Pf growth 48h: 13.1µM*; Pf growth 96h: inconclusive; AMA1 RON2 block: 22.4%; Sm TGR block: -8.6%

What do the screens show for `Cc1cc([N+](=O)[O-])ccc1NC(=O)c1sc2ncn(CC(=O)N3CCOCC3)c(=O)c2c1C`?
Pf growth 48h: inconclusive; NS1 inh: 0.2%; Pf growth 96h: 14.7µM*; AMA1 RON2 block: 0.0%; Sm TGR block: -0.6%

Results for CN1C(=O)c2ccccc2Sc2ccc(NC(=O)N3CCN(c4ccc(F)cc4)CC3)cc21 ?
Sm TGR block: -20.8%

What do the screens show for `CC(C)Cn1c(SCC(=O)NCc2ccc(Cl)cc2)nnc1-c1cccc(S(=O)(=O)N2CCOCC2)c1`?
Pf growth 48h: inconclusive; NS1 inh: -3.3%; Pf growth 96h: 9.28µM*; AMA1 RON2 block: 7.5%; Sm TGR block: -19.7%

What do the screens show for `Cc1ccc(-n2c(=O)cc(NCc3cccnc3)[nH]c2=O)cc1`?
Pf growth 48h: 3.7%; NS1 inh: 2.1%; Pf growth 96h: 1.85µM*; AMA1 RON2 block: -8.2%; Sm TGR block: 14.5%

What do the screens show for `Cc1cc(NC(=O)c2ccco2)ccc1NC(=O)Cc1cccs1`?
Pf growth 48h: 61.5%; NS1 inh: 2.3%; Pf growth 96h: 6.57µM*; AMA1 RON2 block: 3.8%; Sm TGR block: -5.6%

Results for COC1CCN(Cc2c(C(=O)N3C[C@@H](C)O[C@@H](C)C3)nc3ccc(Cl)cn23)CC1 ?
Pf growth 48h: 2.7%; NS1 inh: -16.9%; Pf growth 96h: -24.9%; AMA1 RON2 block: 0.6%; Sm TGR block: 7.3%

How did COc1ccc([C@@H]2[C@@H]3C(=O)N(C(C)(C)C)C(=O)[C@@H]3[C@]3(Cc4ccccc4)C(=O)N(c4cccc(F)c4)C(=O)N23)cc1 do in these assays?
Pf growth 48h: inconclusive; Pf growth 96h: 9.28µM*; AMA1 RON2 block: 1.2%; Sm TGR block: -3.5%

How did CCOc1ccc(Br)cc1S(=O)(=O)Nc1ccccc1N1CCOCC1 do in these assays?
Pf growth 48h: 8.28µM*; NS1 inh: -30.8%; AMA1 RON2 block: 7.8%; Sm TGR block: -13.0%

How did N#CC1=C(N)C(C#N)(C#N)C2(CCC3(CC2)OCCO3)C2CC3(CC=C12)OCCO3 (stereo not given) do in these assays?
Pf growth 48h: inconclusive; NS1 inh: -10.6%; Pf growth 96h: -23.0%; AMA1 RON2 block: 46.7%; Sm TGR block: inconclusive

What do the screens show for `Cc1ccc(-n2c(SCc3ccc(C#N)cc3)nnc2-c2ccccn2)cc1`?
Pf growth 48h: inconclusive; NS1 inh: -54.9%; Pf growth 96h: 10.4µM*; AMA1 RON2 block: 6.9%; Sm TGR block: -6.9%

How did Cn1c(=O)n(C)c2cc(NS(=O)(=O)c3ccccc3[N+](=O)[O-])ccc21 do in these assays?
Pf growth 48h: -5.7%; NS1 inh: -2.3%; Pf growth 96h: 107.4%; AMA1 RON2 block: -4.1%; Sm TGR block: 5.0%
